For 34 compounds, growth results are on record in PubChem BioAssay (NCI).

Molecules are shown by their SMILES. Values joined by “and” are separate entries in the source; they are usually repeats but may differ in a detail not shown here. Identical values can stand only once. This is part of a sample that, as a whole, favours compounds with a hit. Of some 83,000 tested, about 20% had one in any assay.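 Percent growth is the endpoint: 0 to 100 indicates growth inhibition (40 means 60% inhibition), 0 means no net growth, and negative values indicate cell death.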 Unmarked numbers belong to inactive results. Active and inactive are the calls of the source. How the source made its calls: active means growth percent below 10; inactive means the rest.

This test relates to NCI-H460 lung. Kind of test: NCI-60 one-dose screen, 48 h (100 = growth as untreated, 0 = no growth, -100 = all killed). To be noted: 10 µM unless noted.
As to `O=C(O)C1C2CCC1C(O)C2` (centres undefined), the growth is 112% and 111%. Take `CC1=C2[C@@H](CC1)[C@]1(C)O[C@@](C3CC3)(C[C@H]1OC(=O)CO)[C@H]2OC(=O)/C=C/c1ccccc1`: the growth was 90.7%. Consider `CON1CCC[C@]2(C)[C@H]3CC[C@@H]4[C@H]5[C@@H](O)C(C)(C)CC[C@]5(CO)CC[C@@]4(C)[C@]3(C)CC[C@H]2C1(C)C`, for which the growth is 102%. Then `O=C(Nc1ccccc1C(=O)N/N=C(\c1ccccc1)c1ccccn1)c1ccccc1`, with -0.498% (active); and `CNC(=O)c1cc(Oc2ccc3nc(NC(=O)Nc4ccc(C(F)(F)F)cc4)sc3c2)ccn1`, with 33.4%; and `COc1cc(CO)cc2cc3ccccc3nc12`, with 105%. Then `Cc1ccc(S(=O)(=O)OC[C@@]2(C)CC[C@]3(C)CC[C@]4(C)C(=CC[C@@H]5[C@@]6(C)CCCNC(C)(C)[C@@H]6CC[C@]54C)[C@@H]3C2)cc1`, with -74.6% (active); and `O=C1C(c2c[nH]c3ccccc23)=C(c2coc3cc(Br)ccc23)C(=O)N1O`, with 97.2%. Then `Cc1ccc(Cc2cnc(NC(=O)c3cc(C)oc3C)s2)cc1`, with 31.3%; and `CN(Cc1ccccc1)c1nc(Cl)c(C2CC(c3ccc4c(c3)OCO4)=NN2c2cc(Cl)cc(Cl)c2)s1` (centres undefined), with 103%. `COc1ccc(/C=C/C(=O)c2cc3c(N)c(C(=O)Nc4ccccc4Cl)sc3nc2C)cc1`: the growth is 32.6%. Take `COc1ccc(/C=N/NC(=O)CN2CCN(c3cc4c(cc3F)c(=O)c(C(=O)O)cn4C3CC3)CC2)cc1O`: the growth was 105%.

Regarding `COc1ccc(-c2csc(NC(=O)CN3CCN(CCO)CC3)n2)cc1NS(=O)(=O)c1cccc2c(N(C)C)cccc12`, the growth was 67.1%.

Take `COc1cccc(NC(=O)c2sc3nc(C)c(C(O)c4ccccc4)cc3c2N)c1` (centres undefined): the growth is 4.01% (active).

For `COc1ccc(N2CCN(S(=O)(=O)c3oc(-c4ccccc4)nc3C#N)CC2)cc1`, the growth was 94.8%. With `O=S(=O)(O)c1ccc(N=Nc2ccc(N=Nc3cccc4ccccc34)c(S(=O)(=O)O)c2)cc1`, the growth was 98.9%. Take `O=C1/C(=C/c2ccc(F)c(F)c2)CN(C(=O)C(Cl)Cl)C/C1=C\c1ccc(F)c(F)c1`: the growth is -71.9% (active). Under `O=S(=O)(Nc1cc(Sc2cccc3cccnc23)c(O)c2ccccc12)c1ccc(F)cc1` stands 4.76% (active).

For `COc1cc(Cl)cc(-c2nn(C(=O)NS(=O)(=O)c3ccc(Cl)cc3)cc2-c2ccncc2)c1`, the growth was 111%. Then `CCN1CCN(CC(=O)Nc2nc3ccc(NCc4ccc(C)cc4)cc3s2)CC1`, with 44.5%. On to `COc1cc(-c2nc(SCCC(C)C)nc(Nc3ccc(F)cc3)c2C#N)cc(OC)c1OC`, for which the growth was 21.4%. Under `O=C(/C=C/c1ccc([N+](=O)[O-])cc1)c1ccccc1` stands 105%. Then `COc1cc(-c2nn(-c3cccc(NC(=O)CCN4CCN(C)CC4)c3)cc2-c2ccncc2)ccc1Cl`, with 14.9%. For the compound `N#CC(Cc1cccc2ccccc12)c1cc2ccccc2[nH]1` (centres undefined), the growth is 99.8%.

`C#CCOCC1CN(C)C(=O)O1` (centres undefined): the growth is 103%. Then `Cc1ccc(/C=C/c2c(C(=O)/C=C/c3ccccc3)c(C)nc3ccccc23)cc1`, with -9.62% (active); and `Cc1ccc(-c2nc(C#N)c(S(=O)(=O)N(C)C)o2)cc1`, with 110%; and `O=C(Nc1ncc(Cc2cccc(C(F)(F)F)c2)s1)c1ccc(-n2cnnn2)cc1`, with 30.5%.

On to `COc1c(F)cc(-n2c(C(=O)N3CC(F)C3)cc3cccnc32)cc1F`, for which the growth is 106%. Then `N=C1/C(=C2\NC3C=CC=CC3S2)C(c2ccc(Cl)cc2)C2C(=O)N(c3ccccc3)C(=S)N12` (centres undefined), with 107%. `COc1ccc(Cl)cc1Nc1nc(C(F)(F)F)ccc1C(=O)N/N=C/c1ccc(N(C)C)cc1`: the growth was 143%.

On to `Cc1ccc(NC(=O)c2ccc(CN3CCN(C)CC3)cc2)cc1Nc1nccc(-c2cccnc2)n1`, for which the growth was 96.8% and 83.9%. Under `C=C1C(=O)O[C@H]2[C@H]1CC/C(COC(=O)NCCCCNC(=O)OC/C1=C/CC[C@@]3(C)O[C@H]3[C@H]3OC(=O)C(=C)[C@@H]3CC1)=C\CC[C@@]1(C)O[C@@H]21` stands 102%; under `C[C@@H]1O[C@@H](O[C@H]2[C@@H](OC(=O)[C@]34CCC(C)(C)C[C@H]3C3=CC[C@@H]5[C@@]6(C)C[C@H](O)[C@H](O[C@@H]7O[C@H](CO)[C@@H](O)[C@H](O)[C@H]7O)[C@@](C)(CO)[C@@H]6CC[C@@]5(C)[C@]3(C)C[C@H]4O)OC[C@@H](O)[C@@H]2O)[C@H](O)[C@H](O[C@@H]2OC[C@@H](O)[C@H](O[C@@H]3OC[C@](O)(CO)[C@H]3O[C@@H]3OC[C@@H](O)[C@H](O)[C@H]3O)[C@H]2O)[C@H]1O[C@@H]1OC[C@](O)(CO)[C@H]1O`, 110%.
